Experimental data from PubChem BioAssay (Tox21).
Inconclusive results are not listed. Calls of active or inactive are those of the source. Unless noted, the call rests on the fitted dose curve; in most records, active means well fitted curve in the direction sought with a large enough effect in the repeat runs; inconclusive means weak or mixed curves; inactive means no such curve, though single readings can be large; an effect the other way counts as inactive or inconclusive.

Experiments:
[1] = test system: thyroid hormone receptor (rat, GH3 cells); assay: qHTS assay to identify small molecule agonists of the thyroid receptor (TR) signaling pathway (AID 743066; calls by dose curve)
[2] = target: Estrogen receptor (Homo sapiens) (UniProt P03372); assay: qHTS assay to identify small molecule agonists of the estrogen receptor alpha (ER-alpha) signaling pathway (AID 743075; calls by dose curve)
[3] = target: Estrogen receptor (Homo sapiens) (UniProt P03372); assay: qHTS assay to identify small molecule agonists of the estrogen receptor alpha (ER-alpha) signaling pathway using the BG1 cell line (AID 743079); further: nearly all actives have a fitted effect of over 20% in size
[4] = qHTS assay to identify small molecule antagonists of the estrogen receptor alpha (ER-alpha) signaling pathway using the BG1 cell line (AID 743080; calls by dose curve;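 further: BG1 cells stimulated with 17beta-estradiol alongside compound; nearly all actives have a fitted effect of over 25% in size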; further: potency means the concentration at half of the fitted maximal effect)
Summary of the method: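 BG1-Luc-4E2 cells (endogenous full-length ER-alpha, stable 4×ERE-luciferase) were starved 5 days in phenol-red-free medium with 10% charcoal-stripped FBS, plated 24 h, then given compound plus 17beta-estradiol for 21.5 h at 37 C; ONE-Glo luminescence read after 30 min.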

[5] = qHTS assay to identify small molecule antagonists of the estrogen receptor alpha (ER-alpha) signaling pathway using the BG1 cell line - cell viability counter screen (AID 743081);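 further: compound given together with 17beta-estradiol as the ER stimulus; series mostly up to about 70 µM; nearly all actives have a fitted effect of over 45% in size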
[6] = qHTS assay to identify aromatase inhibitors - cell viability counter screen (AID 743084);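 further: cells stimulated with testosterone during compound exposure; nearly all actives have a fitted effect of over 55% in size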; further: potency means the concentration at half of the fitted maximal effect
[7] = qHTS assay to identify small molecule that activate the aryl hydrocarbon receptor (AhR) signaling pathway - cell viability counter screen (AID 743086); further: nearly all actives have a fitted effect of over 45% in size; further: potency means the concentration at half of the fitted maximal effect
Summary of the method: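 HepG2-AhR-luc (HG2L7.5c1) cells, 4000/well, were preincubated 5 h at 37C, exposed to compound in qHTS format for 24 hr at 37C, then given CellTiter-Fluor for 30 min; viability was read as fluorescence in the reporter wells.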

[8] = qHTS assay to identify small molecule antagonists of the peroxisome proliferator-activated receptor gamma (PPARg) signaling pathway - cell viability counter screen (AID 743194); details: Potency: co-treated with 50 nM rosiglitazone; further: nearly all actives have a fitted effect of over 55% in size
Summary of the method: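 PPARg-UAS-bla HEK293H cells were plated, rested 5 h at 37 C, then treated with compounds plus rosiglitazone (50 nM final) for 17 h at 37 C; viability was then read by CellTiter-Glo luminescence after 30 min at room temperature.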

[9] = qHTS assay for small molecule agonists of the antioxidant response element (ARE) signaling pathway (AID 743202; active means well fitted activation curve with a large enough effect in the signal ratio in the repeat runs, not every such curve was filed as active; the % refers to the signal ratio; further: potency means the concentration at half of the fitted maximal effect)
Summary of the method: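 Steps: seed ARE-bla HepG2 cells (2,000/well); incubate 5 h at 37 C; add compounds by pin tool; incubate 16 h at 37 C; add FRET substrate; read fluorescence after 2 h at RT.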

[10] = qHTS assay for small molecule agonists of the antioxidant response element (ARE) signaling pathway - cell viability counter screen (AID 743203; calls by dose curve; further: nearly all actives have a fitted effect of over 55% in size; further: potency means the concentration at half of the fitted maximal effect)
Summary of the method: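 Measured in the same wells as the beta-lactamase ARE reporter, this read-out is CellTiter-Glo luminescence from HepG2 ARE-bla cells given compounds for 16 hrs.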

[11] = qHTS assay for small molecule activators of the heat shock response signaling pathway - cell viability counter screen (AID 743209); further: nearly all actives have a fitted effect of over 50% in size
Summary of the method: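 Same-well multiplex: after 2.5 h room-temperature incubation with LiveBLAzer B/G substrate and fluorescence reading, CellTiter-Glo reagent was added to HSE-bla HeLa cells that had received compound for 5 h at 37 C; luminescence read after 30 min.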

[12] = qHTS assay to identify small molecule agonists of the peroxisome proliferator-activated receptor delta (PPARd) signaling pathway - cell viability counter screen (AID 743211); further: nearly all actives have a fitted effect of over 55% in size
Summary of the method: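 Viability of GeneBLAzer PPARd UAS-bla HEK293H cells was assessed after 17 h compound incubation at 37C, using CellTiter-Glo reagent added after the reporter read and luminescence recorded 30 min later.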

[13] = target: Estrogen receptor (Homo sapiens) (UniProt P03372); assay: qHTS assay to identify small molecule antagonists of the estrogen receptor alpha (ER-alpha) signaling pathway (AID 743069; active means well fitted curve in the direction sought with a large enough effect in the signal ratio in the repeat runs, not every such curve was filed as active; the % refers to the signal ratio)
Summary of the method: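 Screening used a UAS-driven beta-lactamase reporter integrated into HEK293 cells expressing ER-alpha, stimulated with 17beta-estradiol alongside test compounds over 18 hr at 37C; signal came from LiveBLAzer B/G FRET fluorescence.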

[14] = qHTS assay to identify small molecule antagonists of the estrogen receptor alpha (ER-alpha) signaling pathway - cell viability counter screen (AID 743074; calls by dose curve; further: nearly all actives have a fitted effect of over 45% in size)
[15] = target: Aromatase (Homo sapiens) (UniProt P11511); assay: qHTS assay to identify aromatase inhibitors (AID 743083); further: nearly all actives have a fitted effect of over 55% in size; further: potency means the concentration at half of the fitted maximal effect
[16] = target: Peroxisome proliferator-activated receptor gamma (Homo sapiens) (UniProt P37231); assay: qHTS assay to identify small molecule agonists of the peroxisome proliferator-activated receptor gamma (PPARg) signaling pathway (AID 743094; active means well fitted activation curve with a large enough effect in the signal ratio in the repeat runs, not every such curve was filed as active; the % refers to the signal ratio)
Summary of the method: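 Cell-based bla reporter, HEK293H background, PPARg-driven UAS. Pre-incubation 5 h, 37C, 5% CO2. Compound 17 h, 37C. Substrate 1 h RT; fluorescence.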

[17] = qHTS assay for small molecule activators of the heat shock response signaling pathway (AID 743210; active means well fitted activation curve with a large enough effect in the signal ratio in the repeat runs, with a control signal flat, not every such curve was filed as active; the % refers to the signal ratio;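 further: HeLa cells with beta-lactamase reporter driven by heat shock elements; series mostly up to about 63 µM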)
Summary of the method: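 Activation of heat shock element-controlled beta-lactamase expression is measured in HeLa cells by LiveBLAzer FRET fluorescence, with compound exposure lasting 5 h at 37 C and substrate loading 2.5 h at room temperature.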

[18] = target: Aryl hydrocarbon receptor (Homo sapiens) (UniProt P35869); assay: qHTS assay to identify small molecule that activate the aryl hydrocarbon receptor (AhR) signaling pathway (AID 743085); further: nearly all actives have a fitted effect of over 15% in size; further: potency means the concentration at half of the fitted maximal effect;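 on activation: HG2L7.5c1 human HepG2 liver cells with stably integrated DRE-driven firefly reporter; series mostly up to about 70 µM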
Summary of the method: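 Steps: seed HepG2-AhR-luc cells; allow 5 h at 37C; pin-transfer test compound or vehicle; incubate 24 h at 37C; add viability dye (30 min, 37C) and read fluorescence; add luciferase substrate (30 min, RT) and read luminescence.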

[19] = target: Peroxisome proliferator-activated receptor gamma (Homo sapiens) (UniProt P37231); assay: qHTS assay to identify small molecule antagonists of the peroxisome proliferator-activated receptor gamma (PPARg) signaling pathway (AID 743191; calls by dose curve; further: nearly all actives have a fitted effect of over 30% in size; further: potency means the concentration at half of the fitted maximal effect)
Summary of the method: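 GeneBLAzer PPARg UAS-bla HEK293H cells carrying a UAS-driven beta-lactamase reporter were plated at 3000 cells/well, preincubated 5 h at 37C, then given compound for 17 h at 37C; LiveBLAzer B/G FRET substrate was read after 1 h at room temperature.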

Measured: Potency

Sequence of Aromatase (Homo sapiens) (P11511 whole entry, looked up): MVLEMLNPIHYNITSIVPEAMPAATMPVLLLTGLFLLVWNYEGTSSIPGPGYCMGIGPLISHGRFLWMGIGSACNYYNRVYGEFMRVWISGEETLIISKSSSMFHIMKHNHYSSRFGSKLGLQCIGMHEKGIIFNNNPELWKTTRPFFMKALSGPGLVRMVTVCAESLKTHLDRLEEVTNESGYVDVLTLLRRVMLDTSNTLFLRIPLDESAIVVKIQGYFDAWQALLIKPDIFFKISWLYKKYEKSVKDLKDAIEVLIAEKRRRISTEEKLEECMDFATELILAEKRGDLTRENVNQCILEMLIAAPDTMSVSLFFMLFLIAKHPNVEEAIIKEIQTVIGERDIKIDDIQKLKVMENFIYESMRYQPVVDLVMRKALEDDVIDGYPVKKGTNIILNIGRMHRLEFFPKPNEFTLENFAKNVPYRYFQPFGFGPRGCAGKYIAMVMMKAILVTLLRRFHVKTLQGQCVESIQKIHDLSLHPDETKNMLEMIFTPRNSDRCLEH
Sequence of Peroxisome proliferator-activated receptor gamma (Homo sapiens) (P37231 whole entry, looked up): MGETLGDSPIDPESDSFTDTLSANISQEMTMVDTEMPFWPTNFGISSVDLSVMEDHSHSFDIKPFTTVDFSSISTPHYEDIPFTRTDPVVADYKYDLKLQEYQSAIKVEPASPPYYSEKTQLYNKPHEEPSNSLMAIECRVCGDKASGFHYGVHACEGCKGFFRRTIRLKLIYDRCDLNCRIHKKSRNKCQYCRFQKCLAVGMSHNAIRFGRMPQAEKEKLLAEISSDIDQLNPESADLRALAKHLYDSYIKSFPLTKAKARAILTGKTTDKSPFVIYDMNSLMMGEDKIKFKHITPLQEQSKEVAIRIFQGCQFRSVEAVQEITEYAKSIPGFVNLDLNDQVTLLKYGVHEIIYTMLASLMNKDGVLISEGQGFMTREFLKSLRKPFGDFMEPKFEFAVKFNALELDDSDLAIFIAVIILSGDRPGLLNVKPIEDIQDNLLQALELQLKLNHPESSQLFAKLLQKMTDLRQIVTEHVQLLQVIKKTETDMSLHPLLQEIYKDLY
Sequence of Estrogen receptor (Homo sapiens) (P03372 whole entry, looked up): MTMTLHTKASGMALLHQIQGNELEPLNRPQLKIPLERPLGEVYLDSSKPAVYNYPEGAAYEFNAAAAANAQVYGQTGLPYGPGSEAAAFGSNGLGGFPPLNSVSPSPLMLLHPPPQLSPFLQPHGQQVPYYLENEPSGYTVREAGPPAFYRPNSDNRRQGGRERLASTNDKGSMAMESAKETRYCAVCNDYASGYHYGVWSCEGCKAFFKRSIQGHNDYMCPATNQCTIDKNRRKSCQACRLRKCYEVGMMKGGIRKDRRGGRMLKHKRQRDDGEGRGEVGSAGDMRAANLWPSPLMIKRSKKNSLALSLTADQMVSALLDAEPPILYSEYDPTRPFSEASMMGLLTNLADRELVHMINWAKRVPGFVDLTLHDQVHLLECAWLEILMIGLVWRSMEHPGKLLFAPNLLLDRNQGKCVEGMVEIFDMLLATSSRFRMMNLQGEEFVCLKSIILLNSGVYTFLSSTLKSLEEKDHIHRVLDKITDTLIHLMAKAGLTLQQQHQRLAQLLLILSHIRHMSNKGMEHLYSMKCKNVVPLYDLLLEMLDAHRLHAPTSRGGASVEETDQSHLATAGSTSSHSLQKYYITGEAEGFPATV
Sequence of Aryl hydrocarbon receptor (Homo sapiens) (P35869 whole entry, looked up): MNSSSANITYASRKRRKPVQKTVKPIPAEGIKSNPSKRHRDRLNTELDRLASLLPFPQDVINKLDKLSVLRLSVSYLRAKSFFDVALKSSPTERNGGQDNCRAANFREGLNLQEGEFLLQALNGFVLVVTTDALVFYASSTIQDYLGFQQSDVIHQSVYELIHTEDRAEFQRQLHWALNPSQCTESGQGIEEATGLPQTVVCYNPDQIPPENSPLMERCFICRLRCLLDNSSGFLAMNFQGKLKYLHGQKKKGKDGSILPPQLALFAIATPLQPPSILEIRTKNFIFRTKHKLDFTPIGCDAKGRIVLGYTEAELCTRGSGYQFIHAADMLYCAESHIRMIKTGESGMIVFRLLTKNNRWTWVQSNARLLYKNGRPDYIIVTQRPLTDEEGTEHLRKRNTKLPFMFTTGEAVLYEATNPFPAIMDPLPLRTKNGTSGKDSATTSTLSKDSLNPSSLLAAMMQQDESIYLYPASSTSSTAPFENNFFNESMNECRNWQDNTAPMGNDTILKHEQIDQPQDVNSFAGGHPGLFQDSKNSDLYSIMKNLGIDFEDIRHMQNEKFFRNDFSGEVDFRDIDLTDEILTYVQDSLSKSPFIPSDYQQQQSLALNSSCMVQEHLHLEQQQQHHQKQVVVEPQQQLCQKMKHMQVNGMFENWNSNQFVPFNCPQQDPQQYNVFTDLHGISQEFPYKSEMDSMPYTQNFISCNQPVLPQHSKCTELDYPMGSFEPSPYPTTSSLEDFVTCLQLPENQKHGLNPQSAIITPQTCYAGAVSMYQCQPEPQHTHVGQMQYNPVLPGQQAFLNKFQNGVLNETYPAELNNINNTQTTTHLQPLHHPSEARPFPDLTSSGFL

Nc1ccc(N=Nc2ccc(-c3ccc(N=Nc4c(S(=O)(=O)O)cc5cc(S(=O)(=O)O)c(N=Nc6ccccc6)c(O)c5c4N)cc3)cc2)c(N)c1
active: [6] 31.3 µM | [7] 39.4 µM
not listed: [13] | [14] | [15] | [16] | [17] | [18] | [19]
inactive: all other assays above

O=C(CBr)OCc1ccccc1
not listed: [1] | [2] | [3] | [18] | [19]
inactive: all other assays above

O=S1OC[C@@H]2[C@H](CO1)[C@]1(Cl)C(Cl)=C(Cl)[C@@]2(Cl)C1(Cl)Cl (some centres undefined)
active: [15] 61.1 µM
inactive: [1] | [14] | [2] | [5] | [18] | [7] | [16] | [19]

CCC(COC(=O)c1cc(OC)c(OC)c(OC)c1)(c1ccccc1)N(C)C (centres undefined)
inactive: [1] | [14] | [5] | [6] | [18] | [7] | [8] | [10] | [17] | [12]

C=CC(C)=O
not listed: [1] | [18] | [19]
inactive: all other assays above

Sc1ccccc1Cl
inactive: [8] | [9] | [10] | [11] | [17] | [12]

C[C@]12CC[C@H]3[C@@H](CCC4=CC(=O)CC[C@@H]43)[C@@H]1CC[C@@H]2OC(=O)CCC1CCCCC1
inactive: [8] | [10] | [11] | [17] | [12]

C=CC(=O)OCCCCO
active: [9] 3.86 µM
not listed: [2] | [6] | [11] | [13] | [15] | [17] | [18]
inactive: all other assays above

Nc1ccc([N+](=O)[O-])cc1[N+](=O)[O-]
not listed: [5] | [9] | [18] | [19]
inactive: all other assays above

CC(O)(CS(=O)(=O)c1ccc(F)cc1)C(=O)Nc1ccc(C#N)c(C(F)(F)F)c1 (centres undefined)
active: [4] 29.8 µM
not listed: [9] | [10] | [13]
inactive: all other assays above

CC(C)(OO)c1ccccc1
active: [10] 61.1 µM
not listed: [1] | [9] | [11] | [17] | [18]
inactive: all other assays above

CC(C)(C)C(O)C(Oc1ccc(Cl)cc1)n1cncn1 (centres undefined)
active: [15] 21.1 µM
inactive: [1] | [6] | [7] | [8] | [11]

COP(=S)(OC)Oc1cc(Cl)c(I)cc1Cl
inactive: [1] | [14] | [5] | [15] | [6] | [7] | [8] | [11] | [12]
active: [18] 24.3 µM | [19] 27.5 µM

ClCc1cccc(Cl)c1
inactive: [19] | [8] | [10] | [11] | [17] | [12]

Cc1cc(=O)[nH]o1
not listed: [1] | [19]
inactive: all other assays above
